The nature of assay [1]: A CellTox Green Cytotoxicity Assay to monitor cytotoxicity in HEK293 cells - 8 hour (AID 1224884). Further: nearly all actives have a fitted effect of over 35% in size. The gist of the method: (§1)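 Seeding of HEK293 cells together with cytotoxicity dye preceded a 5 h incubation at 37 C/5% CO2. Test compounds in DMSO were then added and fluorescence monitored across 40 h.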
Assay [2] can be described thus: qHTS RealTime-Glo MT Cell Viability Assay in HepG2 cells - 16 hour (AID 1224885). Further: nearly all actives have a fitted effect of over 50% in size. Further: potency means the concentration at half of the fitted maximal effect. The gist of the method: (§2)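 HepG2 suspension premixed with RealTime-Glo reagents is plated at 600 cells per well and left 5 h at 37 C/5% CO2. Compounds in DMSO then go in, and bioluminescence reflecting viable cell number is recorded over 40 h.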
Assay [3] is described as follows: qHTS RealTime-Glo MT Cell Viability Assay in HEK293 cells - 8 hour (AID 1224887). Further: nearly all actives have a fitted effect of over 50% in size. Further: potency means the concentration at half of the fitted maximal effect. An outline of the steps:
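Tox21 screen in HEK293 using RealTime-Glo MT chemistry, with cells and reagent co-dispensed. Luminescence proportional to viable cell number was captured at intervals during 40 h compound exposure at 37 C.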
For orientation: qHTS replaces the single test concentration by a dilution series.

The nature of assay [4]: A CellTox Green Cytotoxicity Assay to monitor cytotoxicity in HEK293 cells - 16 hour (AID 1224888). Further: nearly all actives have a fitted effect of over 35% in size. The gist of the method:
as §1

Assay [5] is described as follows: qHTS RealTime-Glo MT Cell Viability Assay in HepG2 cells - 0 hour (AID 1224889). Further: nearly all actives have a fitted effect of over 50% in size. Further: potency means the concentration at half of the fitted maximal effect. The gist of the method: as §2
Assay [6] in a line: qHTS assay to identify small molecule antagonists of the androgen receptor (AR) signaling pathway using the MDA cell line in the presence of 0.5 nM R1881 - cell viability counter screen (AID 1259242). Further: nearly all actives have a fitted effect of over 45% in size. Further: potency means the concentration at half of the fitted maximal effect. The gist of the method: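 R1881 at 0.5 nM final stimulated MDA-kb2 cells during 16 hr compound treatment at 37C. Cytotoxicity read: CellTiter-Fluor fluorescence after 30 min.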

The nature of assay [7]: qHTS assay to identify small molecule phospholipidosis (PLD) inducers (AID 1259344; active means well fitted curve in the direction sought with a large enough effect; an effect the other way counts as inactive or inconclusive). The gist of the method: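 HepG2 cells on collagen I, attached 4 h at 37 C, were co-treated with compound and LipidTOX Red dye for 24 h at 37 C, then fixed with paraformaldehyde plus Hoechst 33342 and imaged by high-content microscopy for phospholipid accumulation.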
Assay [8] can be described thus: qHTS assay to identify small molecule HDAC inhibitors (AID 1259364). Further: potency means the concentration at half of the fitted maximal effect.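 Further: wild-type HCT-116 cells with endogenous class I/II HDAC activity; nearly all actives have a fitted effect of over 45% in size.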 An outline of the steps: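 Relative class I and II HDAC activity is taken from the luminogenic signal in HCT-116 cells, with compound exposure 2 hr and reagent development 30 min at room temperature.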
Assay [9] can be described thus: qHTS assay to identify small molecule HDAC inhibitors - cell viability counter screen (AID 1259365). Further: series mostly up to about 92 µM; nearly all actives have a fitted effect of over 50% in size. An outline of the steps: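 HCT-116 (wild type), 1,500 cells/well, overnight 37C/5% CO2; compound in DMSO 2hr; CellTiter-Glo 30min RT; luminescence read.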
Assay [10] in a line: qHTS assay to identify small molecule agonists of the sonic hedgehog signaling (Shh) pathway - cell viability counter screen (AID 1259366). Further: nearly all actives have a fitted effect of over 50% in size. Further: potency means the concentration at half of the fitted maximal effect. The gist of the method:
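CellTiter-Fluor fluorescence read-out, 1 hr at 37C, added after 23hr compound exposure. Cells: 3T3 Gli1-Luc, an NIH/3T3 clone with stably integrated Gli1-Luc reporter, plated 4hr before compound.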

A short description of assay [11]: qHTS assay to identify small molecule agonists of the sonic hedgehog signaling (Shh) pathway (AID 1259368; calls by dose curve;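 further: NIH/3T3-derived 3T3Gli1-Luc cells carrying a stable Gli1-driven firefly luciferase reporter; series mostly up to about 92 µM; nearly all actives have a fitted effect of over 15% in size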). The gist of the method:
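Mouse fibroblast (NIH/3T3) reporter cells with stably integrated Gli1-Luc were treated 24 hr with compound; firefly luciferase luminescence served as the read-out.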

The nature of assay [12]: qHTS assay to identify small molecule antagonists of the sonic hedgehog signaling (Shh) pathway (AID 1259369; calls by dose curve; further: nearly all actives have a fitted effect of over 45% in size; further: potency means the concentration at half of the fitted maximal effect). An outline of the steps:
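Conditioned medium drives Shh signalling in 3T3Gli1-Luc cells; compounds in DMSO co-applied, 24hr at 37 C, then luciferase luminescence.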

The target of assay [13] is Estrogen receptor beta (Homo sapiens) (UniProt Q92731). In words: qHTS assay to identify small molecule agonists of the estrogen receptor beta (ER-beta) signaling pathway (AID 1259377; active means well fitted activation curve with a large enough effect in the signal ratio in the repeat runs, not every such curve was filed as active; the % refers to the signal ratio). The gist of the method: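 Beta-lactamase reporter readout: fluorescence of LiveBLAzer B/G FRET substrate after 2 h at room temperature, following 16 h compound treatment of ER-beta-UAS-bla HEK293T cells at 37C in 2% charcoal-stripped FBS medium.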

The target is the same in assay [14]. Briefly: qHTS assay to identify small molecule antagonists of the estrogen receptor beta (ER-beta) signaling pathway (AID 1259378; active means well fitted inhibition curve with a large enough effect in the signal ratio in the repeat runs, not every such curve was filed as active; the % refers to the signal ratio; further: potency means the concentration at half of the fitted maximal effect). The gist of the method:
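ER-beta-UAS-bla HEK293T (GripTite) cells in 2% charcoal-stripped FBS medium were preincubated 6 hr at 37C, dosed with compound, then stimulated with 1 nM E2 (final) for 16 hr; beta-lactamase reporter read by B/G FRET fluorescence after 2 hr substrate loading.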

A short description of assay [15]: qHTS RealTime-Glo MT Cell Viability Assay in HEK293 cells - 24 hour (AID 1224886). Further: nearly all actives have a fitted effect of over 50% in size. Further: potency means the concentration at half of the fitted maximal effect. The gist of the method: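 Reads taken at 0, 8, 16, 24, 32 and 40 h from the same wells. HEK293 cells (600/well) carried RealTime-Glo reagents from seeding, with compound added after a 5 h settle at 37 C.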
Assay [16] can be described thus: qHTS assay to identify small molecule antagonists of the estrogen receptor alpha (ER-alpha) signaling pathway using the BG1 cell line in the presence of 0.1 nM 17-beta-estradiol - cell viability counter screen (AID 1259241). Further: nearly all actives have a fitted effect of over 40% in size. The gist of the method: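 Live-cell protease activity (CellTiter-Fluor fluorescence, 30 min) was read in the same wells after VM7Luc4E2 cells had been exposed to compounds with 0.1 nM 17beta-estradiol for 22 hr at 37C.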

Assay [17] deals with Androgen receptor (Homo sapiens) (UniProt P10275). Briefly: qHTS assay to identify small molecule antagonists of the androgen receptor (AR) signaling pathway using the MDA cell line in the presence of 0.5 nM R1881 (AID 1259243). Further: nearly all actives have a fitted effect of over 50% in size. Further: potency means the concentration at half of the fitted maximal effect. The gist of the method: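 We exposed MDA-kb2 cells to compounds under 0.5 nM R1881 stimulation for 16 hr at 37C and quantified MMTV-driven luciferase by luminescence.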

Assay [18] can be described thus: A CellTox Green Cytotoxicity Assay to monitor cytotoxicity in HepG2 cells - 8 hour (AID 1224890). Further: nearly all actives have a fitted effect of over 45% in size. The gist of the method: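 Nonlytic assay: viable cells exclude the dye, so fluorescence scales with cell death. HepG2 at 600 cells/well, compounds added after 5 h, signal read across 40 h.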
The target of assay [19] is Estrogen receptor (Homo sapiens) (UniProt P03372). In words: qHTS assay to identify small molecule antagonists of the estrogen receptor alpha (ER-alpha) signaling pathway using the BG1 cell line in the presence of 0.1 nM 17-beta-estradiol (AID 1259244). Further: nearly all actives have a fitted effect of over 50% in size. Further: potency means the concentration at half of the fitted maximal effect. The gist of the method:
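VM7Luc4E2; 4xERE-luciferase; 0.1 nM E2 final; 22 h co-incubation, 37C; ONE-Glo luminescence after 30 min at room temperature.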

Assay [20] in a line: qHTS assay to identify small molecule antagonists of the sonic hedgehog signaling (Shh) pathway - cell viability counter screen (AID 1259367). Further: nearly all actives have a fitted effect of over 55% in size. Further: potency means the concentration at half of the fitted maximal effect. An outline of the steps: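 NIH/3T3-derived Gli1-Luc reporter cells (2,000 per well) rested 4 hr at 37 C, then received DMSO compounds plus conditioned medium. After 23 hr of treatment, CellTiter-Fluor was added for 1 hr at 37C and fluorescence read.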

Structures are written as SMILES. A number with no mark means an inactive call. Results filed as inconclusive are left out. Activity calls are given as the source filed them. Unless noted, the call rests on the fitted dose curve; in most records, active means well fitted curve in the direction sought with a large enough effect in the repeat runs; inconclusive means weak or mixed curves; inactive means no such curve, though single readings can be large; an effect the other way counts as inactive or inconclusive.

Sequence of Estrogen receptor beta (Homo sapiens) (Q92731 whole entry, looked up): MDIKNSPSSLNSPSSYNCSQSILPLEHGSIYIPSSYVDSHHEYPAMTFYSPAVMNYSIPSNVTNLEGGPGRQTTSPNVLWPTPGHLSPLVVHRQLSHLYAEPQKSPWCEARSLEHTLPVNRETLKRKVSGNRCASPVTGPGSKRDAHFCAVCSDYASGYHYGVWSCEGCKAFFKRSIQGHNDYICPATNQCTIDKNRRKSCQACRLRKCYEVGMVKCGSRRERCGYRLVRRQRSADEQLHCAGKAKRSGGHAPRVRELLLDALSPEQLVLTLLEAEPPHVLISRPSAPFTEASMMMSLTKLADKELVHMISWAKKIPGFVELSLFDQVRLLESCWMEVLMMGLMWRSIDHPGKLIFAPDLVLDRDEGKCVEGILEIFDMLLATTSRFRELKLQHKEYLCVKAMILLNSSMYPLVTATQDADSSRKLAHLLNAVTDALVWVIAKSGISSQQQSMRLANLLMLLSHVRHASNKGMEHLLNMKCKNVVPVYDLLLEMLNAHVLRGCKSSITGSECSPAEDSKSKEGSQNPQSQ
Sequence of Estrogen receptor (Homo sapiens) (P03372 whole entry, looked up): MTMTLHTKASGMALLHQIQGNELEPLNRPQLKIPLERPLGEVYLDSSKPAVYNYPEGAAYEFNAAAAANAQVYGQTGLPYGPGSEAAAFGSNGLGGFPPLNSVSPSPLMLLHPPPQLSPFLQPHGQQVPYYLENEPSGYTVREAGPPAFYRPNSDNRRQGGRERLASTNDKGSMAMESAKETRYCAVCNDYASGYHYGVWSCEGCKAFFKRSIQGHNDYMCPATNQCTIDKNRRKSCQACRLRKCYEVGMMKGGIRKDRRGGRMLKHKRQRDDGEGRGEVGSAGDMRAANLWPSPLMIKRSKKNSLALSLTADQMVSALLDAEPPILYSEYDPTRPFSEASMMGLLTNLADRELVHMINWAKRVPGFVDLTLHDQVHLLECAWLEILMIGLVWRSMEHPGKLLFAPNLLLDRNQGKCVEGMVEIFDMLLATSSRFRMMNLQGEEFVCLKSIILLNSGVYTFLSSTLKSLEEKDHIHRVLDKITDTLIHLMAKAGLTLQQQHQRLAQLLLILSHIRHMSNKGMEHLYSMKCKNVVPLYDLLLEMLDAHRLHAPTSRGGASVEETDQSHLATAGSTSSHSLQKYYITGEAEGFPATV
Sequence of Androgen receptor (Homo sapiens) (P10275 whole entry, looked up): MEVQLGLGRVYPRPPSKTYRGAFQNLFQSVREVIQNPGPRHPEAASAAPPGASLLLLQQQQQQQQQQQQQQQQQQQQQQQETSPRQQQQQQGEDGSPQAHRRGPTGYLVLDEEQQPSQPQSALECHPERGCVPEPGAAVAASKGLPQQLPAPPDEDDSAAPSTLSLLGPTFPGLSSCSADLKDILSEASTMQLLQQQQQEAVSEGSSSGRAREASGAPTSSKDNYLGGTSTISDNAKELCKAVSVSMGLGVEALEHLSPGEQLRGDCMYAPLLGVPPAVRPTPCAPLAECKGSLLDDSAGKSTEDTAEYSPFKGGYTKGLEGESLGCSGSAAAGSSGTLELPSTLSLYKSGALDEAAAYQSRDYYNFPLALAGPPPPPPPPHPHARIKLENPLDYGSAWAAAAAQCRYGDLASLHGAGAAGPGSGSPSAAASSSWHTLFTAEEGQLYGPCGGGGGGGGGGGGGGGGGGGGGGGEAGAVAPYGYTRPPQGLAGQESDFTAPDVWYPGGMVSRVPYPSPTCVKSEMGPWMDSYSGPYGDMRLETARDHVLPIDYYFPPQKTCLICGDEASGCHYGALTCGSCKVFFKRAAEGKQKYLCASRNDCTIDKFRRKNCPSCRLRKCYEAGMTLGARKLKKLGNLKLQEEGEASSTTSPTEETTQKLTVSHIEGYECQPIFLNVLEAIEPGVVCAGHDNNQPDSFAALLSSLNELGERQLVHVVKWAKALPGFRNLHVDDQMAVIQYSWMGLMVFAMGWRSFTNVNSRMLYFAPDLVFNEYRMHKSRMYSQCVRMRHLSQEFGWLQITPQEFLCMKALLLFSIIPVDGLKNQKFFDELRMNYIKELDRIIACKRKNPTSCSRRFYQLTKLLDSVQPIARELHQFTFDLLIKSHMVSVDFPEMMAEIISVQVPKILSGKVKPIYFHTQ

In the case of `O=[N+]([O-])c1ccc(O)c2ncccc12`, the Potency entry in assay [1], in assay [2], in assay [3], in assay [4], in assay [5] and in assay [7] was “inactive” throughout. In addition, the Potency result in assay [8], in assay [9] and in assay [11] was “inactive” each time. For the same compound, the Potency in assay [6] is 9.44 µM (active); in assay [10], 1.88 µM (active); in [12] it was 0.531 µM (active); in assay [14], 5.96 µM (active). Moreover, the call in assay [13] was inactive.
Regarding `Cc1cc(F)ccc1-c1cc(N2CC[C@@H](O)[C@H]2CO)ncc1N(C)C(=O)C(C)(C)c1cc(C(F)(F)F)cc(C(F)(F)F)c1`, the Potency result in assay [1], in assay [16], in assay [6], in assay [8], in assay [9] and in [11] was “inactive” in each case. Further, the Potency in assay [2] is 38.3 µM (active); in assay [15], 17.1 µM (active); in assay [3], 34.1 µM (active); in [5], 1.71 µM (active); in assay [17], 38 µM (active); in assay [10], 42.6 µM (active). For the same compound, the Potency in assay [14] is 19 µM (active).
For the compound `Cc1ccc(N=Nc2c(O)ccc3ccccc23)c(C)c1`, the Potency result in assay [1], in assay [2], in [15], in assay [5], in assay [18] and in assay [17] was “inactive” throughout. Also, the Potency entry in [8], in assay [11] and in assay [12] was “inactive” each time.
For `CC(=O)Nc1ccc(N=Nc2cc(C)ccc2O)cc1`, the Potency entry in assay [1], in [2], in assay [15], in [3], in [5] and in assay [18] was “inactive” in each case. The Potency entry in [16], in [17], in assay [19], in assay [9] and in [10] was “inactive” each time. The Potency in [8] was 2.73 µM (active); in assay [12] it was 15.4 µM (active). For the same compound, the compound was classed as inactive in assay [13].
As to `Oc1ccc(C2(c3ccc(O)c(C4CCCCC4)c3)CCCCC2)cc1C1CCCCC1`, the Potency result in assay [1], in [5], in assay [8], in assay [9] and in assay [11] was “inactive” in each case. Besides, the Potency is 38.9 µM (active) in assay [2]; 38.9 µM (active) in assay [15]; 43.6 µM (active) in [3]; 43.3 µM (active) in assay [6]; 43.3 µM (active) in assay [19]; 19.3 µM (active) in assay [10]. The Potency in assay [20] is 21.7 µM (active).
For `c1ccc(C[P+](c2ccccc2)(c2ccccc2)c2ccccc2)cc1`, the Potency entry in assay [1], in assay [2], in assay [5], in assay [18], in assay [8] and in assay [9] was “inactive” in each case. For the same compound, in assay [11], the Potency entry was “inactive”. Also, the Potency is 1.74 µM (active) in [15], 10.9 µM (active) in assay [6], 1.22 µM (active) in [19] and 5.45 µM (active) in [12].
With `NC(=O)c1ccccc1Cl`, the Potency entry in assay [1], in assay [2], in assay [15], in assay [3], in [5] and in assay [18] was “inactive” each time. In addition, the Potency entry in assay [6], in [19], in assay [8], in assay [9], in assay [10] and in assay [20] was “inactive” throughout. Further, the Potency entry in [11], in [12] and in [14] was “inactive” in each case. Besides, the outcome in assay [13] was inactive.
As for `O=C(N[C@H](CO)[C@H](O)c1ccc([N+](=O)[O-])cc1)C(Cl)Cl`, the Potency result in [1], in assay [2], in assay [4], in assay [5], in assay [18] and in assay [16] was “inactive” each time. For the same compound, the Potency entry in [6], in assay [19], in assay [7], in [8], in assay [9] and in assay [10] was “inactive” throughout. The Potency result in assay [20], in [11] and in assay [12] was “inactive” in each case.

For the origin of these results see PubChem BioAssay (Tox21).
